Test results published in the supplement of paper PMC12494721.
Counter-ions that a name gives are not always drawn.

Key:
Conditions in all cases: incubation time: 27 h, anaerobic, 37 °C;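 for the amine columns active = adjusted P below 0.05 in both replicates with a change the same way and a mean fold change under 0.8 or over 1.25; inactive = the rest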
[1] = tested on: Clostridium sporogenes DSM 1664; assay: growth (OD595) fold change vs plate DMSO controls (fold change (ratio)); higher = more growth
In short: (§1)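 Anaerobic 27 h, 37 °C mGAM 96-well cultures were shaken, then read for absorbance at 595 nm. Values were blank-subtracted and corrected for compound background using 20 µM compound solutions in water. A calibration factor of 5 converted them to OD. Growth is the fold change versus the median of plate DMSO controls. Fold changes above 1.5 were set to NA, and values are the mean of 2 biological replicates.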

Escherichia coli IAI1 [2] = assay: as above
In short: as §1

[3] = tested on: Klebsiella aerogenes DSM 30053; assay: as above
In short: as §1

[4] = tested on: Ruminococcus gnavus DSM 108212; assay: as above
In short: as §1

[5] = tested on: Klebsiella aerogenes DSM 30053; assay: fold change of Histamine concentration vs plate DMSO controls (fold change (ratio)); higher = more amine produced, active = hit call of the paper (significant change in both replicates, either direction)
In short: (§2)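 Using LC–triple-quadrupole MS with dynamic MRM, amines were quantified against external calibration curves and corrected for drift within each batch. Samples were whole anaerobic mGAM cultures of four gut strains, grown 27 h at 37 °C from OD 0.1 before 1:1 dilution, extracted with cold acetonitrile/methanol containing 0.1% formic acid and centrifuged. Compounds were present at 20 µM final (sweeteners at 50 µM final). The numbers are fold changes versus plate DMSO controls, each the mean of 2 biological replicates.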

[6] = tested on: Clostridium sporogenes DSM 1664; assay: fold change of Tryptamine concentration vs plate DMSO controls (fold change (ratio)); higher = more amine produced, active = hit call of the paper (significant change in both replicates, either direction)
In short: as §2

[7] = tested on: Ruminococcus gnavus DSM 108212; assay: as above
In short: as §2

Escherichia coli IAI1 [8] = assay: fold change of Putrescine concentration vs plate DMSO controls (fold change (ratio)); higher = more amine produced, active = hit call of the paper (significant change in both replicates, either direction)
In short: as §2

[9] = tested on: Klebsiella aerogenes DSM 30053; assay: as above
In short: as §2

Escherichia coli IAI1 [10] = assay: fold change of Cadaverine concentration vs plate DMSO controls (fold change (ratio)); higher = more amine produced, active = hit call of the paper (significant change in both replicates, either direction)
In short: as §2

[11] = tested on: Klebsiella aerogenes DSM 30053; assay: as above
In short: as §2

[12] = tested on: Ruminococcus gnavus DSM 108212; assay: fold change of 2-Phenylethylamine concentration vs plate DMSO controls (fold change (ratio)); higher = more amine produced, active = hit call of the paper (significant change in both replicates, either direction)
In short: as §2

Structure (SMILES) | growth [1] | growth (Escherichia coli IAI1 [2]) | growth [3] | growth [4] | fold change of Histamine concentration [5] | fold change of Tryptamine concentration [6] | fold change of Tryptamine concentration [7] | fold change of Putrescine concentration (Escherichia coli IAI1 [8]) | fold change of Putrescine concentration [9] | fold change of Cadaverine concentration (Escherichia coli IAI1 [10]) | fold change of Cadaverine concentration [11] | fold change of 2-Phenylethylamine concentration [12]
CC(C)C(=O)OCC(=O)[C@@]12O[C@H](C3CCCCC3)O[C@@H]1C[C@H]1[C@@H]3CCC4=CC(=O)C=C[C@]4(C)[C@H]3[C@@H](O)C[C@@]12C [Ciclesonide] (20 µM) | 1.08 | 1.12 | 1.01 | 1.17 | 1.02 (inactive) | 0.953 (inactive) | 0.966 (inactive) | 1.11 (inactive) | 0.999 (inactive) | 0.979 (inactive) | 0.99 (inactive) | 0.956 (inactive)
CN(C)[C@@H]1C(=O)C(C(=O)NCNCCCC[C@H](N)C(=O)O)=C(O)[C@@]2(O)C(=O)C3=C(O)c4c(O)cccc4[C@@](C)(O)[C@H]3C[C@@H]12 [Lymecycline] (20 µM) | 0.746 | 1.23 | 0.995 | 0.941 | 1.05 (inactive) | 0.933 (inactive) | 0.996 (inactive) | 1.2 (inactive) | 1.03 (inactive) | 1.11 (inactive) | 0.999 (inactive) | 1.02 (inactive)
CCCOc1ccccc1-c1nc2[nH]nnc2c(=O)[nH]1 [Zaprinast] (20 µM) | 1.03 | 0.972 | 1 | 1.2 | 0.988 (inactive) | 1.01 (inactive) | 1.01 (inactive) | 0.969 (inactive) | 1 (inactive) | 0.974 (inactive) | 1 (inactive) | 1.06 (inactive)
Cc1ccccc1OCC(O)CO (centres undefined) [Mephenesin] (20 µM) | 0.974 | 1.12 | 1.02 | 0.982 | 1.01 (inactive) | 1.02 (inactive) | 1.04 (inactive) | 1.13 (inactive) | 1 (inactive) | 0.927 (inactive) | 1 (inactive) | 1.06 (inactive)
N#Cc1ccc(Oc2ccc3c(c2)COB3O)cc1 [Crisaborole] (20 µM) | 1.06 | 0.983 | 1.02 | 1.12 | 0.998 (inactive) | 0.95 (inactive) | 0.688 (active) | 1.03 (inactive) | 0.987 (inactive) | 1 (inactive) | 0.994 (inactive) | 0.799 (inactive)
CN(C(=O)CN(CCO)CC(=O)N(C)C(C)(C)Cc1ccccc1)C(C)(C)Cc1ccccc1 [Oxethazaine] (20 µM) | 1.23 | 1.05 | 1 | 0.384 | 0.971 (inactive) | 0.918 (inactive) | 0.602 (active) | 1.1 (inactive) | 1 (inactive) | 1.01 (inactive) | 0.988 (inactive) | 0.728 (active)
Cc1cccc(C)c1OCC(=O)N[C@@H](Cc1ccccc1)[C@@H](O)C[C@H](Cc1ccccc1)NC(=O)[C@H](C(C)C)N1CCCNC1=O [Lopinavir] (20 µM) | 1.12 | 1.01 | 1.19 | 1.31 | 0.963 (inactive) | 0.892 (inactive) | 0.986 (inactive) | 0.989 (inactive) | 1.04 (inactive) | 1.02 (inactive) | 1.02 (inactive) | 0.997 (inactive)
CCCCN1CCCCC1C(=O)Nc1c(C)cccc1C (centres undefined) [Bupivacaine hydrochloride] (20 µM) | 1.13 | 1.07 | 1 | 0.881 | 0.967 (inactive) | 1.02 (inactive) | 1.01 (inactive) | 1.02 (inactive) | 0.995 (inactive) | 1.01 (inactive) | 1 (inactive) | 1.02 (inactive)
Cc1cccc(C)c1NC(=O)C(C)N (centres undefined) [Tocainide hydrochloride] (20 µM) | 0.909 | 1.02 | 0.994 | 1.06 | 1.06 (inactive) | 1.01 (inactive) | 1.02 (inactive) | 1.03 (inactive) | 1 (inactive) | 0.983 (inactive) | 0.976 (inactive) | 1.05 (inactive)
CC(=O)[C@H]1CC[C@H]2[C@@H]3CCC4=CC(=O)CC[C@]4(C)[C@H]3CC[C@]12C [Progesterone] (20 µM) | 1.08 | 1.02 | 1.05 | 0.651 | 0.893 (inactive) | 1.04 (inactive) | 0.981 (inactive) | 1.07 (inactive) | 0.961 (inactive) | 1.03 (inactive) | 1.02 (inactive) | 0.95 (inactive)
Cn1c(=O)cc(N2CCC[C@@H](N)C2)n(Cc2ccccc2C#N)c1=O [Alogliptin benzoate] (20 µM) | 1.06 | 0.955 | 1.09 | 1.02 | 0.923 (inactive) | 1.01 (inactive) | 0.899 (inactive) | 1.01 (inactive) | 1.01 (inactive) | 0.992 (inactive) | 1.01 (inactive) | 0.897 (inactive)
COc1ccccc1OCCNCC(O)COc1cccc2[nH]c3ccccc3c12 (centres undefined) [Carvedilol] (20 µM) | 0.934 | 0.974 | 0.98 | 1.01 | 0.972 (inactive) | 1.03 (inactive) | 0.977 (inactive) | 0.987 (inactive) | 0.98 (inactive) | 1.02 (inactive) | 0.989 (inactive) | 0.998 (inactive)
